From PubChem
Most compounds without a hit are left out; they make up all but 14% or so of the library.
NS1 function inh – inhibitors of influenza NS1 protein function | Potency, µM (highest dose often 46.1 µM) | 270,000 compounds, 0.4% hits; calls by dose curve; note: actives are rising curves; nearly all actives have a fitted effect of over 50% in size
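Recovery from NS1-induced slow growth read by OD600 in budding yeast switched to galactose assay medium (pH 6.0, -URA) at 1:100 dilution. Compound 23 nl per well; the matching strain lacking NS1 serves as control.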
Shiga toxin inh – Shiga toxin inhibition | inhibition, % at 38.7 µM | AID 2315 | 290,000 compounds, 9.2% hits | Vero cells, Shiga toxin protein synthesis inhibition reporter; in the data active = inhibition mostly above about 28%, no sharp cut-off; inactive = mostly below about 43%
LmPK inh – blocks Leishmania mexicana pyruvate kinase activity; Q27686; 290,000 compounds, 0.37% hits; Potency, µM (highest dose often 57.5 µM), actives largely listed as inhibitors; AID 1721; purified LmPK, Kinase-Glo ATP luminescence, 1 h
Target sequence (Q27686 whole entry, looked up): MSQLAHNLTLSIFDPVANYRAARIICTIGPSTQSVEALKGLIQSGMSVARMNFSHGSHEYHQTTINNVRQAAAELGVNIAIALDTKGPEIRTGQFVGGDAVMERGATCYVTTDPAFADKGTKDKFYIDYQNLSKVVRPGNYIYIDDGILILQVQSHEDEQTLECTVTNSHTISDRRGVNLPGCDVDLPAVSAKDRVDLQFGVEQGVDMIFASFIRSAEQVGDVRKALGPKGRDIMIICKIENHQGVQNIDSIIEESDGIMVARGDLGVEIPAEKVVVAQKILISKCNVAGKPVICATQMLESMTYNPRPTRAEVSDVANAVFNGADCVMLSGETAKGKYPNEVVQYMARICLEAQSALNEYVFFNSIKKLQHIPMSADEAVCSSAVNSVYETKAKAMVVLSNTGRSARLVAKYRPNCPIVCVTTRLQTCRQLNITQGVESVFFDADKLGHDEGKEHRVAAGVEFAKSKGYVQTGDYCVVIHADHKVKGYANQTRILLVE
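Kinase-Glo luminescence read after 1 h RT reaction of 0.1 nM LmPK with 0.5 mM PEP and 0.1 mM ADP. Activity scaled between uninhibited and enzyme-free controls.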
Giardia FBPA inh – blocks Giardia fructose-bisphosphate aldolase activity; AID 2451; 290,000 compounds, 0.71% hits; A8B2U2; Potency, µM (top dose mostly 59.6 µM), most hits filed as inhibitors; purified Giardia FBPA; note: nearly all actives have a fitted effect of over 55% in size
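40 nM FBPA preincubated 10 min at RT with compound (up to 57.5 uM final), then substrate plus GAPDH/TPI/NAD/arsenate coupling and diaphorase/resazurin added. Fluorescence read after 20 min at RT, 525/598 nm.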
Cycloheximide cs – counter-screen for Shiga toxin inhibitors: cycloheximide protein synthesis inhibition. cell reporter, cycloheximide protein synthesis inhibition counterscreen. 300,000 compounds, 12% hits. AID 2314. max response, %; in the data active = max response mostly above about 13%, no sharp cut-off; inactive = mostly below about 14%; note: read at 38.3 µM for the half of the compounds with a filed dose
Numbers stand for hits; – = inactive; ? = inconclusive; · = no result given; [ ] = remark or other dose. Unless noted, calls come from the whole dose curve; as a rule, active = well fitted curve in the direction sought with a large enough effect; inconclusive = small, poorly fitted or top-dose-only effect, or another doubt; inactive = no such curve, though single readings can be large; an effect the other way counts as inactive or inconclusive.

SMILES	NS1 function inh	Shiga toxin inh	LmPK inh	Giardia FBPA inh	Cycloheximide cs
O=C(NC(=S)NCCN1CCOCC1)c1ccc(Cl)cc1Cl	–	–	–	–	–
COc1cc(O)c2c(=O)c(-c3ccc(O[C@@H]4O[C@H](CO)[C@@H](O)[C@H](O)[C@H]4O)cc3)coc2c1	–	111	–	–	39
OCCSc1ncnc2c1oc1ccccc12	–	63.1	–	–	21.8
COCCNc1cc(C)nc2cc(-c3ccc(C)cc3)nn12	–	–	–	–	15.3
Cc1nc2ccc(NC(=O)Cc3ccccc3F)cc2s1	–	103	–	–	58
Cc1sc2ncn(CC(=O)N3CCN(c4ccccc4)CC3)c(=O)c2c1S(=O)(=O)N1CCOCC1	–	–	–	–	–
CCc1cc(CNC(=O)c2ccc3nc(Cc4ccc(OC)c(OC)c4)oc3c2)on1	–	–	–	·	–
COc1ccc(Nc2oc(-c3ccc(F)cc3)nc2C#N)cc1	–	73	–	–	35
Nc1nc(N)nc(-c2ccccc2O)n1	–	47	–	–	–
CCOC(=O)c1sc(=NC(=O)C2CC2)n(C)c1C	·	–	–	–	–
COC(=O)C#CC(=O)OC	·	–	·	–	–
Cc1cccc(C(=O)Nc2sc3c(c2C(=O)O)CCCC3)c1	–	93	–	–	47
O=C(Cn1nnc(-c2ccc(F)cc2)n1)N1CCCCC1	–	–	–	–	–
CC1CCCCC1NCc1cccc([N+](=O)[O-])c1 (stereo unspecified)	–	42	–	–	–
CCN(C(=O)c1ccco1)c1nc(-c2ccc(OC)cc2)cs1	–	–	–	–	41.3
Cn1c(=O)c(C(=O)Nc2ccccc2S(N)(=O)=O)c(O)c2ccccc21	–	–	–	–	13
CCc1ccc(C2=NN(C(=O)CCC(=O)O)C(c3cccs3)C2)cc1 (stereo unspecified)	–	–	–	–	–
CC(C)CCOc1ccc(C(=O)NCCC(=O)N2CCOCC2)cc1	–	41.2	–	–	18.0
O=C(Nc1ccc(C(=O)N2CCCCC2)cc1)Nc1cccc(Cl)c1	–	72.4	–	·	32.7
O=C(OCC(=O)N1CCc2ccccc21)c1ccccc1F	–	113	–	–	45
Fc1ccc(-c2nc(-c3cccs3)no2)cc1	–	127	–	–	44
N#Cc1cccc(NC(=O)N2CC3(CCN(C(=O)c4cnccn4)CC3)C2)c1	·	·	·	–	·
CNC(=O)Oc1ccc2c(c1)[C@]1(C)CCN(C)[C@@H]1N2C	–	–	–	?	–
COc1cc(/C=C/C(=O)O)cc(S(=O)(=O)N2CCN(S(=O)(=O)c3ccc(Cl)cc3)CC2)c1OC	–	–	–	–	–
O=C(OCC1CC(c2ccccn2)=NO1)c1ccc(Br)cc1 (stereo unspecified)	–	–	–	–	56
SMILES	NS1 function inh	Shiga toxin inh	LmPK inh	Giardia FBPA inh	Cycloheximide cs
CCOc1ccc(-c2cc3nc(C4CCN(C(=O)OC(C)(C)C)CC4)c(C(=O)O)cn3n2)cc1	–	–	–	–	24
COc1ccc(OCc2cc(C(=O)N(C)Cc3nccn3C)no2)c2ccccc12	–	–	–	?	–
Cc1cccc(C)c1OCc1cc(C(=O)N2CCNC(=O)C2)no1	–	–	–	·	23.7
O=C(c1ccncc1)N1CCC[C@@]2(CCN(Cc3ccncc3)C2)C1	·	·	·	–	·
COCCn1c(=O)c(CCc2ccccc2)nc2cnc(OCc3ccccc3)nc21	·	·	·	–	·
Cc1ccc(C(=O)Nc2ccc(S(=O)(=O)N3CCCC3)cc2)s1	·	–	–	–	14
O=c1cc(C(F)(F)F)[nH]c2c(OC(F)(F)F)cccc12	–	–	–	–	–
COc1ccc(/C=C/C(=O)N2CCN(c3ccccn3)CC2)cc1	–	29.8	–	·	24.5
Cc1ccc(CNC(=O)CN(c2ccc(Cl)cc2)S(C)(=O)=O)cc1	–	·	–	–	12
Cc1ccc(-n2c(C)cc(C=C(C#N)C#N)c2C)cc1	–	–	–	–	–
c1ccc(N2CCN(c3ccccc3)C2c2cccnc2)cc1	–	48	–	–	26
O=C(CC1C(=O)NCCN1Cc1ccccc1C(F)(F)F)NCCN1CCCCC1=O (stereo unspecified)	–	–	–	·	–
C[C@H](NC(=O)COc1ccc(Cl)cc1)C(=O)N1CCC2(CC1)NCCc1[nH]cnc12	–	–	–	·	–
CNc1nc(-c2ccc3c(c2)CCN3C(=O)c2cccc(F)c2)cs1	–	59	–	–	44
CC(Cc1ccccc1)[n+]1cc(/N=C(\N)[O-])on1 (stereo unspecified)	–	–	–	–	–
CC(C)=NOCc1ccc(-c2cn([C@@H]3COC[C@@H]3O)nn2)cc1	·	·	·	–[12.9 µM]	·
COc1ccc(C(=O)NCCSc2ccccc2)cc1	–	21	–	–	46
COc1ccc(NC2CCCN(C(=O)c3ccc(C)nc3)C2)cc1 (stereo unspecified)	–	–	–	–	–
O=C(CSc1cccc[n+]1[O-])N1CCCc2ccccc21	·	–	–	–	22.7
COc1cccc(CN(C)C(=O)c2ccc(COc3ccc(Cl)cc3)cc2)c1OC	–	87	–	–	67
O=c1c2ccccc2nnn1CSc1nnc(-c2ccco2)o1	–	–	–	–	20
CCOc1ccc(N(CC(=O)NCC2CCCO2)C(=O)CCC(=O)Nc2nccs2)cc1 (stereo unspecified)	–	–	–	–	–
CCOCCOC(=O)C1=C(C)NC(=O)NC1c1cc2c(cc1Br)OCO2 (stereo unspecified)	–	–	–	–	–
CCOC(=O)c1ccc(-c2ccc(CO)o2)cc1	–	84	–	–	34
CC(C)(C)NC(=O)c1ccc(C(=O)NC(C)(C)C)cc1	–	–	–	–	–
SMILES	NS1 function inh	Shiga toxin inh	LmPK inh	Giardia FBPA inh	Cycloheximide cs
O=C(COc1ccc(S(=O)(=O)N2CCCC2)cc1Cl)NCc1cccnc1	–	–	–	·	–
Cn1cc(CN2CCC[C@H]2CO)c(-c2cccc(Cl)c2)n1	–	–	–	–	27
CCCCCCCc1ccc(-c2ccc(O)cc2)nc1	–	81	–	–	31
COc1cccc(C2NC(=S)NC3=C2CCc2ccccc23)c1 (stereo unspecified)	–	–	–	16µM	–
Nc1ncnc2c1ncn2[C@@H]1O[C@H](C(=O)NC2CC2)[C@H](O)[C@H]1O	–	·	·	–	·
O=C(Nc1ccc(-c2noc(CCc3ccccc3)n2)cc1)c1ccco1	–	85	–	–	58
Oc1ccccc1C1Nc2cccc3cccc(c23)N1	–	–	–	–	–
O=C1CCCC(=O)N1c1ccc(N2CCOCC2)c([N+](=O)[O-])c1	·	–	–	–	–
COc1cc(-n2c(-c3ccccc3)n[nH]c2=S)c(OC)cc1Cl	–	–	–	–	–
O=C1CSC(=S)N1/N=C/c1cc(Br)c(O)c(Br)c1	–	–	–	–	–
O=C(CN1C(=O)NC2(CCCCC2)C1=O)N1CCN(S(=O)(=O)c2cccc(F)c2)CC1	–	–	–	·	–
CN(Cc1ccco1)c1ccnc(-c2ccccc2C(F)(F)F)n1	·	·	·	–	·
Cn1nc(C(=O)N2CCN(c3ccc([N+](=O)[O-])cc3)CC2)c2c1-c1ccccc1S(=O)(=O)C2	–	–	–	–	–
